The nature of test [1]: NCI Yeast Anticancer Drug Screen. Data for the rad50 strain (AID 155).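 Also: 0% = growth of vehicle-only cultures of the same strain.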 As to conditions: S. cerevisiae rad50 strain growth inhibition; at 50.0 µM; active compounds read high. In a few lines:
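Yeast carrying a defined DNA repair defect were exposed to test compounds, and growth was compared with vehicle-treated controls to give percent inhibition.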

Test [2] in a line: NCI Yeast Anticancer Drug Screen. Data for the mec2-1 strain (AID 157). As to conditions: S. cerevisiae mec2-1 strain, at 50.0 µM, active compounds read high. In a few lines:
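Compounds were applied to mec2-1 yeast cells. Their growth was then compared with that of vehicle-treated cultures to give growth inhibition.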

Test [3] can be described thus: NCI Yeast Anticancer Drug Screen. Data for the sgs1 mgt1 strain (AID 161).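 Also: 0% = growth of cultures given vehicle only.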 As to conditions: S. cerevisiae sgs1 mgt1 strain, at 50.0 µM, active compounds read high. In a few lines:
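Percent growth inhibition was derived by comparing compound-exposed mutant yeast with vehicle-exposed cultures. The strain carries alterations in DNA damage repair.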

Test [4] can be described thus: NCI Yeast Anticancer Drug Screen. Data for the cln2 rad14 strain (AID 165).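 Also: 0% = growth equal to vehicle treated cultures.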 To be noted: S. cerevisiae cln2 rad14 strain, at 50.0 µM, active compounds read high. In a few lines:
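Strain: cln2 rad14 yeast, altered in cell cycle control and DNA damage repair. Read-out: growth inhibition vs vehicle.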

The nature of test [5]: NCI Yeast Anticancer Drug Screen. Data for the bub3 strain (AID 167). To be noted: S. cerevisiae bub3 mutant strain, at 50.0 µM, active compounds read high. The essentials:
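Compounds were applied to a genetically altered yeast strain carrying a cell-cycle control defect. Growth inhibition was scored against vehicle-treated controls.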

Test [6] is described as follows: NCI Yeast Anticancer Drug Screen. Data for the mlh1 rad18 strain (AID 175). To be noted: S. cerevisiae mlh1 rad18 strain growth inhibition; at 50.0 µM; active compounds read high. The essentials:
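A repair-deficient yeast strain is exposed to test compound, and growth is scored relative to vehicle-treated controls.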

Results on 21 compounds are retold here after PubChem BioAssay (NCI).

About 79,000 compounds went through this panel and 15% of them were active in at least one assay; those are over-represented in the sample as a whole. Unmarked numbers belong to inactive results. Activity calls are given as the source filed them. Rule as the data show it: active = growth inhibition above about 70%; inactive = the rest.

On to `Cc1ccc(S(=O)(=O)NNC(=O)c2cccnc2)cc1`, for which the growth inhibition is -11.4% in test [1]; 18.7% in test [2]; 1.35% in test [3]; -27.8% in test [4]; -5.75% in test [5]; 4.8% in test [6].
On to `Nc1ccc(F)c(Cl)c1`, for which the growth inhibition in test [1] was 0.85%; in test [2], -16.4%; in test [3] it was 10.7%; in test [4] it was -17.9%; in test [5], -4.25%; in test [6], 14.7%.
On to `Cc1ccc(S(=O)(=O)/N=C2\CCN(S(=O)(=O)c3ccccc3)N2S(=O)(=O)c2ccc(C)cc2)cc1`, for which the growth inhibition in test [1] is 17.6%; in test [2] it was 15.5%; in test [3] it was 14.3%; in test [4] it was 9.85%; in test [5] it was 11.8%; in test [6] it was 46.5%.
In the case of `CCCOC(=O)CCCCCC1CCCCC1`, the growth inhibition in test [1] was 15.2%; in test [2], 6.1%; in test [3], -5.8%; in test [4], -33.1%; in test [5], -8.1%; in test [6], 8%.
On to `O=C(NNC(=S)Nc1ccc(S(=O)(=O)N2CCCCC2)cc1)c1ccncc1`, for which the growth inhibition in test [1] was 5.25%; in test [2], 11.1%; in test [3] it was 33.5%; in test [4], 4.2%; in test [5], 33%; in test [6], 46%.
In the case of `O=S(=O)(Cc1c(Cl)c(Cl)c(Cl)c(Cl)c1Cl)c1ccc(Cl)cc1`, the growth inhibition in test [1] was 1.2%; in test [2], -0.6%; in test [3], -1.25%; in test [4] it was -17.8%; in test [5] it was 2.4%; in test [6], -2.4%.
With `Cc1ccc(NC(=O)c2cccc(C(=O)Nc3ccc(C)c(Cl)c3)c2)cc1Cl`, the growth inhibition was -28.1% in test [1]; -16.6% in test [2]; -11.2% in test [3]; -35% in test [4]; -5.55% in test [5]; 8.6% in test [6].
Take `CSc1c(C(=O)Nc2ccc(C)cc2)c(N)nn1-c1ccccc1`: the growth inhibition in test [1] was 20.8%; in test [2], -12.3%; in test [3] it was 20.4%; in test [4] it was 12.8%; in test [5], 4.35%; in test [6], 2.7%.
As to `COc1cc2nncc(SCc3ccc(Cl)cc3)c2cc1OC`, the growth inhibition in test [1] was -1%; in test [2] it was 4.2%; in test [3] it was -0.55%; in test [4], -11%; in test [5], 15.5%; in test [6], 4.05%.
In the case of `CCCCCCCCCCCCCCCC[N+](C)(C)CCNC(C)=O`, the growth inhibition in test [1] is 99.2% (active); in test [2], 99.6% (active); in test [3] it was 99.7% (active); in test [4] it was 98.7% (active); in test [5], 99.2% (active); in test [6] it was 99.5% (active).
As for `COc1cc(CC2c3cccc(Oc4ccc(C)cc4)c3CCN2C)ccc1Oc1ccc(C)cc1` (stereo unspecified), the growth inhibition in test [1] is 98% (active); in test [2], 98.2% (active); in test [3] it was 98.7% (active); in test [4], 96.5% (active); in test [5] it was 97.4% (active); in test [6], 98% (active).
In the case of `COc1c(Cl)c(Cl)c([N+](=O)[O-])c(Cl)c1Cl`, the growth inhibition in test [1] was 40.4%; in test [2] it was 30.1%; in test [3], 35.5%; in test [4], 7.65%; in test [5], 37.9%; in test [6] it was 33.2%.
In the case of `COc1cc(C(NC(N)=O)c2cc3c(cc2O)OCO3)cc(OC)c1O` (stereo unspecified), the growth inhibition in test [1] was -1.4%; in test [2] it was 0.45%; in test [3], -12.2%; in test [4] it was -20.9%; in test [5] it was 12.4%; in test [6], 4.05%.
`COC(=O)C(=O)C(C(=O)C(=O)Nc1ccccc1[N+](=O)[O-])c1nc2ccc([N+](=O)[O-])cc2[nH]c1=O` (stereo unspecified): the growth inhibition in test [1] is 17.8%; in test [2], 15.2%; in test [3], 5%; in test [4], 26.6%; in test [5] it was 27.8%; in test [6] it was 20.7%.
With `Cc1ccc(C2C(Cl)C(=O)N2NC(=O)c2ccc(N)cc2)cc1` (stereo unspecified), the growth inhibition in test [1] was -50.4%; in test [2], -21.5%; in test [3], -61.1%; in test [4], -46.8%; in test [5] it was -27.4%; in test [6], -42%.
On to `N#C/C(=N\NC(=O)c1ccccc1)c1ccccc1`, for which the growth inhibition in test [1] was 5.65%; in test [2], 4.9%; in test [3], -3.7%; in test [4], -32.5%; in test [5], -8.3%; in test [6], 3.5%.
`COc1ccc(C(O)C(=O)c2nc3ccc(Cl)cc3[nH]c2=O)cc1` (stereo unspecified): the growth inhibition in test [1] was -30.1%; in test [2], -28.6%; in test [3], -22.2%; in test [4], -33.7%; in test [5], -16.6%; in test [6], -20.2%.
For the compound `CCCCCCC1CCC(OC(C)=O)CC1` (stereo unspecified), the growth inhibition is 5.65% in test [1]; -4% in test [2]; -1.1% in test [3]; -0.9% in test [4]; 1.7% in test [5]; 0.55% in test [6].
Take `CCCCC(CC)CN(CC(CC)CCCC)C1C=CCCC1` (stereo unspecified): the growth inhibition was 3.6% in test [1]; -10.3% in test [2]; 7.9% in test [3]; -36.8% in test [4]; 6.5% in test [5]; 2.7% in test [6].
`O=C1c2ccccc2C(=O)c2c(O)c3c(c(O)c21)CCCC3`: the growth inhibition was -14.4% in test [1]; 7.55% in test [2]; -1.05% in test [3]; -9.65% in test [4]; 1.95% in test [5]; 5.7% in test [6].
Take `Cc1nc2ccccc2nc1CC(O)(c1ccccc1)c1cccc2ccccc12` (stereo unspecified): the growth inhibition in test [1] was 55.8%; in test [2], 18.9%; in test [3], 37.4%; in test [4], 26.9%; in test [5], 13.2%; in test [6], 38.4%.
